Vaccinia mCherry: qHTS for Stage-Specific Inhibitors of Vaccinia Orthopoxvirus: mCherry Reporter Primary qHTS; Potency, µM (titrated, usually from 36.5 µM), for the others: top-dose activity change, negative = inhibition, actives largely listed as inhibitors; actives 0.63% (n = 310,000); Vaccinia virus mCherry reporter infection, fluorescence; AID 720579, 2013; calls by dose curve; tested in A549 cells; note: nearly all actives have a fitted effect of over 35% in size
Marburg entry inh: qHTS for inhibitors of binding or entry into cells for Marburg Virus | Marburg virus pseudotyped entry inhibition, cell reporter | Potency, µM (doses to about 37.8 µM), inactives show at the highest dose activity change, negative = inhibition, hits mostly inhibitors | actives 1.8% (n = 300,000) | AID 540276, 2011; calls by dose curve; tested in HEK293 cells
VACV Venus inh: qHTS for Stage-Specific Inhibitors of Vaccinia Orthopoxvirus: Venus Reporter Primary qHTS | Vaccinia virus Venus reporter expression, fluorescence | Potency, µM (highest dose often 36.5 µM), inactives show at the highest dose activity change, negative = inhibition, actives largely listed as inhibitors | actives 0.46% (n = 330,000) | AID 720580, 2013; calls by dose curve; tested in A549 cells; note: nearly all actives have a fitted effect of over 30% in size
FMDV inh: High Throughput Screening for Foot and Mouth Disease Virus Antivirals | FMDV antiviral cell-based qHTS | Potency, µM (series often up to 57.9 µM), for the others: at the highest dose activity change, negative = inhibition, actives largely listed as inhibitors | actives 1.2% (n = 410,000); calls by dose curve; tested in HEK293T cells; note: read-out not given here; nearly all actives have a fitted effect of over 45% in size
Lassa entry inh: qHTS for Inhibitors of binding or entry into cells for Lassa Virus; AID 540256, 2011; Potency, µM (highest dose often 37.9 µM), for inactives: at the top dose activity change, negative = inhibition, actives largely listed as inhibitors; actives 1.2% (n = 300,000); Lassa virus pseudotype entry inhibition, cell reporter; calls by dose curve; tested in HEK293 cells; note: nearly all actives have a fitted effect of over 50% in size
Starred values were filed as active, the others as inactive; [ ] = another dose, or the depositor's remark. Sampled rows, rich in hits. Any-hit rate of the full collection: about 3.2%. % is set by controls: 0 for no effect and ±100 for the full control effect; potency is the fitted concentration of half-maximal effect.

How did Cc1ccc2nc(-c3ccc4c(c3)OCCO4)cn2c1 do in these assays?
Vaccinia mCherry: inactive; Marburg entry inh: inconclusive; VACV Venus inh: -18%; FMDV inh: 3.2µM*; Lassa entry inh: 1µM*

Results for COc1ccc2c(c1)C(=O)[C@@H](O)[C@H](c1ccc(OC)c(Br)c1)O2 ?
Vaccinia mCherry: 4µM*; Marburg entry inh: 5%; VACV Venus inh: inconclusive; FMDV inh: 21%; Lassa entry inh: inconclusive

How did O=C1C(F)=CC(COC(c2ccccc2)(c2ccccc2)c2ccccc2)OC1n1cc(F)c(=O)[nH]c1=O (configuration not stated) do in these assays?
Vaccinia mCherry: 10µM*; Marburg entry inh: inconclusive; VACV Venus inh: inconclusive; FMDV inh: 3.2µM*; Lassa entry inh: 5.6µM*

What do the screens show for `COc1cccc(CNC(=O)C2CCCN(S(=O)(=O)N(C)c3ccc(F)cc3)C2)c1OC` (configuration not stated)?
Vaccinia mCherry: -12%; VACV Venus inh: -26%; FMDV inh: 22µM*; Lassa entry inh: -17%[46.1 µM]

Results for Cc1ccc2[nH]c(=O)c(C(c3nnnn3C3CCCC3)N3CCCc4ccccc43)cc2c1 (configuration not stated) ?
Marburg entry inh: 5.8µM*; FMDV inh: 5%; Lassa entry inh: inconclusive

What do the screens show for `Cc1nc(C(=O)NNC(=O)c2c(-c3c(Cl)cccc3Cl)noc2C)cs1`?
Vaccinia mCherry: inconclusive; Marburg entry inh: 1.6µM*; VACV Venus inh: inconclusive; FMDV inh: inconclusive; Lassa entry inh: inconclusive

What do the screens show for `COc1ccc(NC(=O)N2CCCC(C(=O)NCCc3ccccc3)C2)cc1` (configuration not stated)?
Vaccinia mCherry: -13%; Marburg entry inh: 28%[46.1 µM]; VACV Venus inh: 3%; FMDV inh: 34%; Lassa entry inh: inconclusive

Results for COc1cc(/C=N/Nc2nc3c(c(=O)n(C)c(=O)n3C)n2Cc2ccccc2)ccc1OC(=O)c1ccco1 ?
Vaccinia mCherry: inactive; Marburg entry inh: inconclusive; VACV Venus inh: -12%; FMDV inh: 14µM*; Lassa entry inh: inconclusive

How did COc1cc(-c2c(C#N)c(N)nc(SCc3ccncc3)c2C#N)cc(OC)c1OC do in these assays?
Vaccinia mCherry: -12%; Marburg entry inh: inconclusive; VACV Venus inh: -22%; FMDV inh: inconclusive; Lassa entry inh: inconclusive

What do the screens show for `CC(C)(C)NC(=O)C(c1ccc(O)cc1)N(C(=O)CCC(=O)Nc1nccs1)c1ccc(F)cc1` (configuration not stated)?
Vaccinia mCherry: -1%; Marburg entry inh: 2.2µM*; VACV Venus inh: -9%; FMDV inh: -7%; Lassa entry inh: inconclusive

What do the screens show for `CCN(CC)S(=O)(=O)c1ccc(C(C)NC(=O)Cc2c[nH]c3ccccc23)cc1` (configuration not stated)?
Vaccinia mCherry: -1%; Marburg entry inh: -19%; VACV Venus inh: -9%; FMDV inh: -22%; Lassa entry inh: 2.6µM*

How did CC1(C)CC(N2CCCC2)=CC(=[N+]2CCCC2)C1 do in these assays?
Marburg entry inh: 2.1µM*; FMDV inh: inconclusive; Lassa entry inh: inconclusive

Results for Cc1ccc(NC(=O)C2CCCN(c3cnccn3)C2)cc1Cl (configuration not stated) ?
Vaccinia mCherry: -6%; Marburg entry inh: 18%[46.1 µM]; VACV Venus inh: -6%; FMDV inh: -12%; Lassa entry inh: -5%[46.1 µM]

Results for CCOC(=O)c1c(C)[nH]c(C(=O)N2CCN(c3ccc(OC)cc3)CC2)c1C ?
Vaccinia mCherry: inconclusive; Marburg entry inh: inconclusive; VACV Venus inh: -18%; FMDV inh: 28%; Lassa entry inh: 7.9µM*

What do the screens show for `CC(=O)C[C@H]1SC[C@@H](C(C)C)N1S(=O)(=O)c1ccc(C)cc1`?
Vaccinia mCherry: -19%; VACV Venus inh: -16%; FMDV inh: -4%

Results for CCOC(=O)C(CN1CCCC1)c1ccccc1 (configuration not stated) ?
Vaccinia mCherry: inactive; VACV Venus inh: -9%; FMDV inh: -15%

How did CC(C)c1nc2sc3c(SCC(=O)NCc4ccco4)ncnc3c2c2c1CCC2 do in these assays?
Marburg entry inh: inconclusive; VACV Venus inh: 14µM*; FMDV inh: inconclusive; Lassa entry inh: inconclusive

What do the screens show for `CCCSc1cc(NCCOC(=O)CCC)c([N+](=O)[O-])c2nonc12`?
Vaccinia mCherry: -23%; Marburg entry inh: -2%; VACV Venus inh: -13%; FMDV inh: 0%; Lassa entry inh: -6%

Results for O=C1[C@@H]2CC=C(Cl)C[C@H]2C(=O)N1CNc1ccccn1 ?
Marburg entry inh: 8%

Results for COc1ccc(-c2nc3ccccc3o2)cc1NC(=O)C(C)(C)Oc1ccc(Br)cc1 ?
Vaccinia mCherry: -4%; Marburg entry inh: 18%[46.1 µM]; VACV Venus inh: 4%; FMDV inh: -19%; Lassa entry inh: 7%[46.1 µM]

How did CC(=O)c1cccc(NC(=O)CN2C(=O)C(=O)N(Cc3ccco3)C2=O)c1 do in these assays?
FMDV inh: -11%

What do the screens show for `O=C([O-])c1ccccc1-[n+]1c(-c2ccccc2)cc(-c2ccccc2)cc1-c1ccccc1`?
Vaccinia mCherry: inactive; VACV Venus inh: -11%; FMDV inh: inconclusive

How did Cc1[nH][nH]c(=O)c1C(c1c(C)[nH][nH]c1=O)c1cn(Cc2ccc(F)cc2)c2ccccc12 do in these assays?
Vaccinia mCherry: -1%; Marburg entry inh: -20%; VACV Venus inh: -16%; FMDV inh: inconclusive; Lassa entry inh: -29%

How did CCOC(=O)C1(CCOc2ccccc2)CCN(Cc2ccc(O)c(OCC)c2)CC1 do in these assays?
Vaccinia mCherry: inconclusive; Marburg entry inh: 11µM*; VACV Venus inh: -12%; FMDV inh: -26%; Lassa entry inh: inconclusive

What do the screens show for `Cc1cc(C)nc(S/C=C/C(=O)c2ccccc2F)n1`?
Vaccinia mCherry: inactive; Marburg entry inh: inconclusive; VACV Venus inh: -12%; FMDV inh: 8.9µM*; Lassa entry inh: inconclusive

What do the screens show for `COc1ccc(CN(CCC(c2ccccc2)c2ccco2)C(=O)c2ccco2)cc1` (configuration not stated)?
Vaccinia mCherry: inactive; Marburg entry inh: 10µM*; VACV Venus inh: -7%; FMDV inh: -19%; Lassa entry inh: inconclusive

Results for O=c1[nH]c(C2CCN(S(=O)(=O)/C=C/c3ccccc3)CC2)nc2c1nnn2Cc1ccc(F)cc1 ?
Vaccinia mCherry: inconclusive; Marburg entry inh: 7.9µM*; VACV Venus inh: -23%; FMDV inh: 1%; Lassa entry inh: inconclusive

What do the screens show for `O=C(CSc1nnc(CNC(=O)C23CC4CC(CC(C4)C2)C3)n1-c1ccc(F)cc1)Nc1ccc(F)cc1`?
Vaccinia mCherry: -9%; Marburg entry inh: inconclusive; VACV Venus inh: -25%; FMDV inh: 0%; Lassa entry inh: -18%

What do the screens show for `COc1cc(NC(=O)c2ccco2)ccc1NC(=O)c1ccccc1Cl`?
Marburg entry inh: inconclusive; VACV Venus inh: -28%; FMDV inh: 12%; Lassa entry inh: 13µM*

How did O=S(=O)(C/C(=C/CO)S(=O)(=O)c1ccccc1)c1ccccc1 do in these assays?
Marburg entry inh: 1.8µM*; FMDV inh: 7.9µM*; Lassa entry inh: inconclusive

What do the screens show for `CC1CCC(C(C)C)C(OCC(O)CNC(C)(C)C)C1` (configuration not stated)?
Vaccinia mCherry: -16%; VACV Venus inh: -20%; FMDV inh: -11%

How did CC(=O)C1CCC2C3CCC4=CC(=O)C=CC4(C)C3C(=O)CC12C (configuration not stated) do in these assays?
Vaccinia mCherry: inactive; Marburg entry inh: -20%[46.1 µM]; VACV Venus inh: -15%; FMDV inh: -7%; Lassa entry inh: 1%[46.1 µM]
